Experimental data as given in ChEMBL document CHEMBL2218924, “A broad activity screen in support of a chemogenomic map for kinase signalling research and drug discovery” (Biochem J, 2013).

These compounds were tested against T1, Testis-specific serine/threonine-protein kinase 2 (Homo sapiens) (UniProt Q96PF2). Details: at 1 µM.
T1 sequence (whole entry): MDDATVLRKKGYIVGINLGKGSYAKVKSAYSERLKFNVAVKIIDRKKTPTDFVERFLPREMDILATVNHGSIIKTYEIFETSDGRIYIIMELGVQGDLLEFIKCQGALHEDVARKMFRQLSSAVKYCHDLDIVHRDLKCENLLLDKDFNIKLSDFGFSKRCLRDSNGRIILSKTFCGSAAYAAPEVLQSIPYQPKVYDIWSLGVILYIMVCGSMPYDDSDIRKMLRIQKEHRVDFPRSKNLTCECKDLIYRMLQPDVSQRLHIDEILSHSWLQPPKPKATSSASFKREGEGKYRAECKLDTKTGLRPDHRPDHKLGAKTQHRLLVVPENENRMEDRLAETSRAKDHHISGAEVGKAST

SMILES	residual activity [%]
CCN(CC)CCCCN1c2ccccc2Oc2ccc(Cl)cc21	109
COc1ccc(CNc2nc(N(CCO)CCO)nc3c2ncn3C(C)C)cc1	98
Cn1sc(=O)n(Cc2ccccc2)c1=O	88
Cn1nc2c3c(cccc31)C(=O)c1ccccc1-2	79
CO[C@@H]1[C@H](N(C)C(=O)c2ccccc2)C[C@H]2O[C@]1(C)n1c3ccccc3c3c4c(c5c6ccccc6n2c5c31)C(=O)NC4	51
Oc1c2ccccc2c2c3c(cccc13)N=N2	92
O=C1Nc2cc(Br)ccc2/C1=C1/Nc2ccccc2/C1=N\O	73
Cc1cc(Nc2nc(-c3ccccc3)nc3ccccc23)n[nH]1	96
CCN(CC)C(=O)c1ccc(Nc2nc(OCC3CCCCC3)c3nc[nH]c3n2)cc1	62
Oc1cccc(-c2nc(N3CCOCC3)c3oc4ncccc4c3n2)c1	93
CC(C)[C@H](CO)Nc1nc(Nc2cc(N)cc(Cl)c2)c2ncn(C(C)C)c2n1	91
Nc1ncnc2c1cnn2-c1ccccc1	93
O=C1Cc2c([nH]c3ccc(Br)cc23)-c2ccccc2N1	96
Cn1cnc2cc3c(Nc4cccc(Br)c4)ncnc3cc21	100
CO[C@H]1[C@@H](OC)C[C@H](C)[C@@H](OC)C2=CC(=O)C=C(NC(=O)/C(C)=C/C=C/[C@H](OC)[C@@H](OC(N)=O)/C(C)=C/[C@@H]1C)C2=O	97
Cc1nc(-c2ccccc2)c(-c2ccncc2)o1	97
CCCC(=O)Oc1ccc2[nH]c(C(=O)c3cc4ccccc4[nH]3)cc2c1	96
CN(C)CCCn1cc(C2=C(c3c[nH]c4ccccc34)C(=O)NC2=O)c2ccccc21	103
Nc1ncnc2c1c(-c1ccc(Oc3ccccc3)cc1)cn2C1CCCC1	86
O=C(O)/C=C/c1cc(Br)c(Br)c(Br)c1Br	96

SMILES	residual activity [%]
O=C1NC(=O)c2c1c1c3ccccc3[nH]c1n1cncc21	83
N#CC(C#N)=C(N)/C(C#N)=C/c1ccc(O)cc1	85
Nc1n[nH]c2nnc(-c3c(-c4ccccc4)nn4ccccc34)cc12	104
Fc1ccc(-c2nc3n(c2-c2ccncc2)CCS3)cc1	85
COc1ccc(OC)c2c(=S)c3ccccc3[nH]c12	106
O=C(Nc1cccc(Nc2nccc(Nc3cccc(C(F)(F)F)c3)n2)c1)C1CC1	86
c1ccc(-c2cnc(Nc3ccc(OCCN4CCCC4)cc3)s2)cc1	100
CCN(CC)CCNC(=O)c1c(C)[nH]c(/C=C2\C(=O)Nc3ccc(Cl)cc32)c1C	62
O=Nc1c(-c2c(O)[nH]c3ccccc23)[nH]c2ccccc12	95
Oc1ccc(-c2nc(-c3ccc(F)cc3)c(-c3ccncc3)[nH]2)cc1	103
COc1cc2ncnc(N3CCN(C(=O)Nc4ccc(Oc5ccccc5)cc4)CC3)c2cc1OC	96
Nc1ccc2ncnc(NCCc3ccc(Oc4ccccc4)cc3)c2c1	106
O=C(NC(NC(=S)Nc1ccc(F)c([N+](=O)[O-])c1)C(Cl)(Cl)Cl)C(c1ccccc1)c1ccccc1 (stereo not given)	102
CC[n+]1c(/C=C/N(C)c2ccccc2)n(-c2ccccc2)c2ccc(-c3nc4ccccc4s3)cc21	104
O=c1cc(N2CCNCC2)oc2c(-c3ccccc3)cccc12	92
O=C(O)c1ccc2c3c1cccc3c(=O)n1c3ccccc3nc21	118
CCOC(=O)c1c(C)[nH]c(/C=C2\C(=O)Nc3ccccc32)c1C	90
Cc1nc2cc3nc(-c4cccs4)cnc3cc2n1C	104
CC#CC(=O)Nc1cc2c(Nc3ccc(F)c(Cl)c3)ncnc2cn1	87
COc1cc2nccc(Oc3ccc(NC(=S)NC(=O)c4ccccc4C)cc3)c2cc1OC	94
